Molecules are shown by their SMILES. “And” between values parts separate entries of the source, which are not always exact repeats. Identical values can stand only once. Records with an inconclusive call do not appear. Unmarked numbers belong to inactive results. The source made the active and inactive calls. Calls come from the whole dose curve; as a rule, active = well fitted curve in the direction sought with a large enough effect; inconclusive = small, poorly fitted or top-dose-only effect, or another doubt; inactive = no such curve, though single readings can be large; an effect the other way counts as inactive or inconclusive.

What is called viability is a read-out of living cells in per cent, often relative to untreated cells.

Assay [1] addresses Cellular tumor antigen p53 (Homo sapiens) (UniProt P04637). Description: Primary qHTS for small molecule compounds that upregulate eGFP-tagged delta133p53alpha (in N-terminal) cells. (AID 2060322).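 For activation: cells pre-induced with doxycycline then dosed without doxycycline; 0% = DMSO vehicle and 100% = reference activator.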 Note: nearly all actives have a fitted effect of over 75% in size. Note: potency is the fitted concentration of half-maximal effect. The settings on record: NCI-H358 eGFP-delta133p53alpha fluorescence, 24 h; activation: hits give high values. A digest of the protocol:
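NCI-H358 cells pre-induced 24 h with 10 ng/ml doxycycline for eGFP-delta133p53alpha, plated dox-free and exposed 24 h at 37C to titrated compounds. Fixed, Hoechst-stained; gated GFP peak intensity by laser scanning cytometry, normalized to DMSO (0%) and 57.5 uM 5-azacytidine (100%).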
(In qHTS, concentration-response curves come from the screen itself.)

The target in assay [2] is Aldehyde dehydrogenase, mitochondrial (Homo sapiens) (UniProt P05091). Description: qHTS for Inhibitors of the Aldehyde Dehydrogenase Family (ALDH2) Primary screen (AID 2061308).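 Note: plate controls were vehicle for no effect and reference inhibitor for full effect; nearly all actives have a fitted effect of over 55% in size.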 As to conditions: ALDH2 enzyme inhibition qHTS, 1536-well; series mostly up to 56 µM.
Assay [3] deals with Retinaldehyde dehydrogenase 3 (Homo sapiens) (UniProt P47895). Description: qHTS for Inhibitors of the Aldehyde Dehydrogenase Family (ALDH1A3) Validation screen (AID 2061312). Note: % is set by controls: 0 for no effect and ±100 for the full control effect; nearly all actives have a fitted effect of over 45% in size. As to conditions: ALDH1A3 enzyme inhibition qHTS validation, fluorescence; series mostly up to 42.4 µM.
Assay [4] shares this target. In words: qHTS for Inhibitors of the Aldehyde Dehydrogenase Family (ALDH1A3) Primary screen (AID 2061315).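 Note: plate controls were DMSO vehicle for no effect and reference inhibitor for full effect.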 The settings on record: ALDH inhibition qHTS; series mostly up to 56 µM.
Assay [5] in a line: BET inhibitor-based combinations targeting novel dependencies in MECOM-rearranged (r) AML: OCI-AML3 cell line (AID 2202232). Note: nearly all actives have a fitted effect of over 35% in size. Note: potency is the fitted concentration of half-maximal effect. The settings on record: CellTiter-Glo luminescence, 48 h; Potency: OCI-AML3 viability; series mostly up to 46 µM. Summed up:
(§1)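 Luminescent ATP readout (CellTiter-Glo) after 48 hr drug exposure gives viability. Curves span 11 concentrations and are normalized to DMSO and empty wells. Activity is reported as area under the curve and its Z-transform within each cell line.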

Assay [6] is described as follows: BET inhibitor-based combinations targeting novel dependencies in MECOM-rearranged (r) AML: MV-4-11 cell line (AID 2202233). Note: nearly all actives have a fitted effect of over 45% in size. Note: potency is the fitted concentration of half-maximal effect. As to conditions: MV-4-11 AML viability, CellTiter-Glo luminescence, 48 h; series mostly up to 46 µM. Summed up: (§2)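 Luminescent ATP readout (CellTiter-Glo, 15 min at room temperature) after 48 hr drug exposure gave viability. Dose-response curves, normalized to DMSO and empty-well controls, were summarized as area under the curve and its mean-centred Z-score.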
A general note: ATP-based viability assays read luminescence as a measure of living cells.

Assay [7] in a line: BET inhibitor-based combinations targeting novel dependencies in MECOM-rearranged (r) AML: AML-191 cell line (AID 2202236;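 note: plate controls were vehicle wells for no effect and wells without cells for full effect; nearly all actives have a fitted effect of over 35% in size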). The settings on record: AML-191 viability, CellTiter-Glo luminescence, 48 h; series mostly up to 46 µM. Summed up: as §1
The nature of assay [8]: BET inhibitor-based combinations targeting novel dependencies in MECOM-rearranged (r) AML: SET-2 cell line (AID 2202231).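 For viability: plate controls were DMSO treated cells for no effect and wells without cells for full effect.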 Note: nearly all actives have a fitted effect of over 35% in size. Note: potency is the fitted concentration of half-maximal effect. As to conditions: SET-2 AML cells viability, CellTiter-Glo luminescence, 48 h; viability: hits give low values, concentration not given here. Summed up:
as §1

The nature of assay [9]: BET inhibitor-based combinations targeting novel dependencies in MECOM-rearranged (r) AML: HNT-34 cell line (AID 2202234).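 Note: plate controls were vehicle wells for no effect and cell-free wells for full effect; nearly all actives have a fitted effect of over 35% in size.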 The settings on record: HNT-34 AML viability, CellTiter-Glo luminescence, 48 h; series mostly up to 46 µM. Summed up: as §2
Assay [10] in a line: BET inhibitor-based combinations targeting novel dependencies in MECOM-rearranged (r) AML: UCSD-AML1 cell line (AID 2202235).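 Note: plate controls were DMSO vehicle wells for no effect and blank wells for full effect; nearly all actives have a fitted effect of over 40% in size.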 As to conditions: UCSD-AML1 AML cells viability, CellTiter-Glo, 48 h; series mostly up to 46 µM. A digest of the protocol:
as §2

The nature of assay [11]: BET inhibitor-based combinations targeting novel dependencies in MECOM-rearranged (r) AML: AML-194 cell line (AID 2202237;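 note: plate controls were vehicle wells for no effect and wells without cells for full effect; nearly all actives have a fitted effect of over 40% in size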). The settings on record: AML-194 (MECOM-r AML) viability, CellTiter-Glo, 48 h; series mostly up to 46 µM. Summed up:
as §1

Sequence of Cellular tumor antigen p53 (Homo sapiens) (P04637 whole entry, looked up): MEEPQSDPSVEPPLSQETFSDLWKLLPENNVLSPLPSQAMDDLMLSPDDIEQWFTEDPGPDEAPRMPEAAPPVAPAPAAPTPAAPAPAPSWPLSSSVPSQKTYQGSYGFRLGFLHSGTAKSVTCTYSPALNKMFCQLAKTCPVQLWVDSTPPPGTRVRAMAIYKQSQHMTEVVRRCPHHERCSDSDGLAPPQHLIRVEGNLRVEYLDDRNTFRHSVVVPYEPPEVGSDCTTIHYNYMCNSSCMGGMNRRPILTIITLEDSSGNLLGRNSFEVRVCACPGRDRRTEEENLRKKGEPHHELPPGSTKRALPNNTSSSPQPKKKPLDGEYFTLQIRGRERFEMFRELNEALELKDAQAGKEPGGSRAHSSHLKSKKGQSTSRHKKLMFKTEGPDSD

With `C[C@H](NC(=O)Cc1cc(F)cc(F)c1)C(=O)N[C@@H]1N=C(c2ccccc2)c2ccccc2N(C)C1=O`, the activation in [1] is 21%. Also, the Potency result in assay [2], in assay [3] and in [4] was “inactive” throughout.
For the molecule `C[C@]12CCC(=O)C=C1CC[C@@H]1[C@@H]2[C@@H](O)C[C@]2(C)C(=O)CC[C@@H]12`, the activation in assay [1] is 11%. In addition, the Potency entry in assay [2] and in assay [4] was “inactive” throughout.
Regarding `CN1CCN(c2nc3ccccc3nc2Cl)CC1`, the activation in assay [1] was 1%. Besides, the Potency entry in assay [2] and in assay [4] was “inactive” in each case.
For the molecule `Cc1c(N2C(=O)[C@@H]3[C@H](O)CCN3C2=O)ccc(C#N)c1Cl`, the activation in [1] was 3.82%. Besides, the Potency result in [2] and in [4] was “inactive” in each case.
For the molecule `C=C1C(=O)OC2/C=C(\COO)CC/C=C(\COC(C)=O)CC(OC(=O)C(C)CC)C12` (stereo not given), the Potency in [1] was 9280 nM (active). For the same molecule, the Potency entry in [2] and in [4] was “inactive” in each case.
For the molecule `CC1=C2C[C@H]3[C@@H](CC=C4C[C@@H](O)CC[C@@]43C)[C@@H]2CC[C@]12O[C@@H]1C[C@H](C)CN[C@H]1[C@H]2C`, the activation in assay [1] was 2.39%. Besides, the Potency result in [2], in assay [3], in [4], in [5], in [6] and in assay [7] was “inactive” in each case.
On to `CN(C)c1cc2c(cc1Sc1nc3c(N)nccc3n1CCNCC(C)(C)C)OCO2`, for which the activation in assay [1] was 5.25%. In addition, the Potency entry in [2], in assay [3] and in assay [4] was “inactive” in each case. Further, the results for the Potency in [8], in assay [5] and in [6] were 1320 nM (active), 1180 nM (active) and 662 nM (active), respectively.
Take `CCCCN1[C@@H]2CC[C@H]1CC(OC(c1ccc(F)cc1)c1ccc(F)cc1)C2` (stereo not given in full): the activation in assay [1] was 2.39%. The Potency result in assay [2], in assay [3] and in [4] was “inactive” each time.
For `Cc1ccccc1-n1c(Cn2ncc3c(N)ncnc32)nc2cccc(C)c2c1=O`, the activation in [1] was 66.5% and 6.21%. Besides, the Potency result in assay [2], in [3], in assay [4], in [5], in [9] and in [10] was “inactive” throughout. For the same molecule, the Potency result in [7] and in assay [11] was “inactive” throughout. Further, the viability in assay [8] was 112%. For the same molecule, the Potency in assay [6] is 8330 nM (active).

The values above are taken from PubChem BioAssay (NCATS).
